Assay results taken from PubChem BioAssay (NCI).
About 83,000 compounds went through this panel and 20% of them were active in at least one assay; those are over-represented in the sample as a whole.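 Single-dose data. Exposure time 48 hours. Values below 10 considered active.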 Values without a mark were called inactive. The source made the active and inactive calls.

Columns and labels:
Assay in all cases: NCI-60 one-dose screen, 48 h (100 = growth as untreated, 0 = no growth, -100 = all killed)
Conditions in all cases: 10 µM unless noted
DU-145 prostate = tested on: DU-145 prostate
K-562 leukemia = tested on: K-562 leukemia
MALME-3M melanoma = tested on: MALME-3M melanoma
MDA-MB-231 breast = tested on: MDA-MB-231 breast
RXF 393 renal = tested on: RXF 393 renal
SF-268 CNS = tested on: SF-268 CNS
SF-295 CNS = tested on: SF-295 CNS
SF-539 CNS = tested on: SF-539 CNS
UACC-257 melanoma = tested on: UACC-257 melanoma
M14 melanoma = tested on: M14 melanoma
HCT-15 colon = tested on: HCT-15 colon
HT29 colon = tested on: HT29 colon
SNB-75 CNS = tested on: SNB-75 CNS
SNB-19 CNS = tested on: SNB-19 CNS
U251 CNS = tested on: U251 CNS
PC-3 prostate = tested on: PC-3 prostate
SK-MEL-5 melanoma = tested on: SK-MEL-5 melanoma
UACC-62 melanoma = tested on: UACC-62 melanoma
LOX IMVI melanoma = tested on: LOX IMVI melanoma
SK-MEL-28 melanoma = tested on: SK-MEL-28 melanoma

SMILES	growth (DU-145 prostate)	growth (K-562 leukemia)	growth (MALME-3M melanoma)	growth (MDA-MB-231 breast)	growth (RXF 393 renal)	growth (SF-268 CNS)	growth (SF-295 CNS)	growth (SF-539 CNS)	growth (UACC-257 melanoma)	growth (M14 melanoma)	growth (HCT-15 colon)	growth (HT29 colon)	growth (SNB-75 CNS)	growth (SNB-19 CNS) [%]	growth (U251 CNS)	growth (PC-3 prostate)	growth (SK-MEL-5 melanoma)	growth (UACC-62 melanoma)	growth (LOX IMVI melanoma)	growth (SK-MEL-28 melanoma)
CNS(=O)(=O)c1n[nH]nc1-c1cc(C(C)(C)C)c(O)c(C(C)(C)C)c1	110%	98.7%	88.3%	103%	114%	99.3%	92.4%	99.4%	84.7%	95.9%	95.3%	108%	80.5%	107	95.5%	97.2%	94.2%	100%	101%	105%
COc1cc(-c2nc(N3CCN(C)CC3)c3ccccc3n2)cc(OC)c1OC	82.4%	44.8%	63.8%	61.2%	51.4%	56.8%	28.6%	39.3%	58.2%	42%	56.9%	49.5%	15.7%	85.2	60.2%	52.8%	47%	18.2%	44.3%	59.5%
COc1cccc(-c2nn(-c3ccccc3)cc2-c2ccnc(NCCCNC(=O)c3ccc(F)cc3)c2)c1	65.5%	16.9%	48.2%	51.3%	56.3%	53.7%	36.5%	68.3%	42.3%	20.3%	24.9%	11.7%	46.2%	67.2	36.4%	27.1%	6.09% (active)	40.1%	55.7%	58.7%
Cc1ccc(CCC(=O)Nc2ncc(Cc3cc(Cl)ccc3Cl)s2)o1	13.8%	9.78% (active)	41.5%	12.4%	-8.55% (active)	57.6%	7.41% (active)	-16.4% (active)	66.9%	6.18% (active)	12.5%	4.92% (active)	-1.75% (active)	21.7	18%	23.6%	7.9% (active)	21.2%	13.3%	55.7%
COc1cccc(C(=O)NCCNc2cc(-c3cn(-c4ccccc4)nc3-c3cccc(OC)c3)ccn2)c1	64%	32.4%	81%	62.1%	74.2%	68.9%	58.3%	87.3%	46.9%	51.3%	41.8%	22.6%	74.5%	78	48.4%	25.4%	39.3%	55.1%	62.1%	80.2%
N#Cc1c(N)nc(NCCO)nc1-c1ccc(F)cc1	113%	91.4%	108%	104%	93.5%	103%	99.1%	98.6%	90.6%	105%	99.9%	95.9%	79.2%	104	90.2%	92.9%	95%	95%	90.8%	112%
COc1ccc2[nH]c(O)c(/C=c3/cc4c(c(-c5cc(OC)c(OC)c(OC)c5)n3)=Nc3ccccc3-4)c2c1	73.9%	31.7%	94.8%	31.7%	43.1%	72.9%	76.9%	84.1%	88.5%	49.2%	46.8%	35%	78.8%	84.4	61.4%	44.7%	52.2%	80.7%	64.8%	83.1%
FC(F)(F)c1cc(Nc2ccc3cc(OCCCN4CCOCC4)ccc3n2)ccc1Cl	47.6%	-27.3% (active)	47.4%	-17.8% (active)	-0.217% (active)	46.9%	-56.7% (active)	-0.973% (active)	49.2%	19%	-0.426% (active)	-50.3% (active)	10.8%	41.1	-10.6% (active)	23.5%	64.4%	-29.7% (active)	-82.1% (active)	13.7%
CC1OC(O[C@H]2/C=C/C=C/C=C/C=C/C=C/C=C/C=C/[C@H](C)[C@@H](O)[C@@H](C)[C@H](C)OC(=O)CC(O)CC(O)CCC(O)C(O)CC(O)C[C@]3(O)C[C@H](O)C(C(=O)O)C(C2)O3)C(O)[C@H](N)C1O (stereo not given in full)	-29.9% (active)	91.8%	-66% (active)	58.7%	-64.4% (active)	-70.4% (active)	65%	17.2%	-76% (active)	16.3%	76.7%	36.8%	57.8%	40.2	-57.1% (active)	-54.6% (active)	35.9%	-13% (active)	-12% (active)	-65.8% (active)
CNC(=O)CCN1CCN(CC/C=C2\c3ccccc3Sc3ccc(Cl)cc32)CC1	90.5%	32.4%	98%	102%	21.6%	77.5%	98.5%	97.3%	-30.9% (active)	81.3%	63.2%	58.2%	74.3%	98.6	77.8%	8.82% (active)	79.6%	60.4%	72%	-51.5% (active)
COc1ccc(-c2cc(-c3ccc(Nc4nc(Nc5ccc(Cl)cc5)nc(Nc5ccc(Cl)cc5)n4)cc3)nc(N)c2C#N)cc1	37.7%	30.1%	-70.3% (active)	-30.7% (active)	-32.5% (active)	59%	415%	-48.7% (active)	-13.2% (active)	24.9%	10.6%	2.33% (active)	-74.1% (active)	105	10.9%	4.49% (active)	-67.5% (active)	42.4%	-75.1% (active)	-47.5% (active)
N#C/C(=C\c1ccc(Br)cc1)n1nnc2cc(F)c(F)cc21	15.6%	9.36% (active)	65.7%	15%	2.12% (active)	33.8%	98.6%	-2.33% (active)	50.6%	18.1%	11.1%	13.2%	12.8%	50.5	30%	31.2%	44.8%	13.3%	-49.1% (active)	42.8%
O=c1ssc(Cl)c1-c1ccccc1	113%	102%	100%	97%	86.7%	134%	102%	90.7%	91.3%	96.7%	101%	103%	90.5%	111	104%	79.5%	97.1%	95.4%	92.5%	100%
COc1cc(-c2nn(-c3ccccc3)cc2-c2ccnc(NCCNS(=O)(=O)c3ccc(Cl)cc3)n2)ccc1Cl	50.7%	27.7%	70%	53.5%	34.9%	41.2%	30.6%	60.3%	34.8%	24.3%	30.3%	11.3%	49.1%	49.9	28.4%	18.3%	32.6%	41%	32.3%	49.2%
COc1cccc(-c2nn(-c3ccccc3)cc2-c2ccnc(NCCNC(=O)Nc3ccc(Cl)c(Cl)c3)c2)c1	2.24% (active)	2.28% (active)	25.3%	-22.9% (active)	-9.27% (active)	9.11% (active)	2.94% (active)	-0.925% (active)	16%	-36.8% (active)	7.83% (active)	-20.5% (active)	-1.39% (active)	28.9	-11.6% (active)	4.19% (active)	3.01% (active)	-14.2% (active)	-68.8% (active)	16.1%
